Experimental data as given in PubChem BioAssay (NCATS).
Unmarked numbers belong to inactive results. Records with an inconclusive call do not appear. A call without a number means that no potency is given here. Activity calls are given as the source filed them. Unless noted, calls follow the shape of the dose curve; as a rule, active = well fitted curve in the direction sought with a large enough effect; inconclusive = small, poorly fitted or top-dose-only effect, or another doubt; inactive = no such curve, though single readings can be large; an effect the other way counts as inactive or inconclusive.

Tests used:
[1] = target: Mitogen-activated protein kinase 10 (Mus musculus) (UniProt Q61831); assay: JNK3 AlphaScreen Assay (AID 530; active = well fitted curve in either direction with a large enough effect, not every such curve was filed as active;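 also: kinase came from lysate of stimulated human HepG2 cells; signal reports phosphorylation of biotinylated GST-cJun 1-79 at Ser73 with 10 µM ATP; series mostly up to about 57 µM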)
Outline: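 HepG2 lysate (IL-1b/TNFa pre-activated) + biotin-GST-cJun 1-79 + anti-pSer73 cJun; cpd titration, 15 min RT; ATP 10 uM start; Tris pH 7.6, MgCl2, DTT, vanadate; beads in EDTA buffer; AlphaScreen.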

[2] = Viability counterscreen for antagonist of constitutive androstane receptor (CAR) against the NCATS DSHEA and TCM libraries (AID 1794837);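 also: compound exposure lasted 24 h before viability reading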
Outline: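 Cell viability, CellTiter-Fluor, Ex/Em 405/540 nm, 1 h at 37C. HepG2-CYP2B6-hCAR, 2,500 cells/well; cpds + CITCO 48 uM final (antagonist mode), 24 h, 37C/5% CO2.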

[3] = target: Nuclear receptor subfamily 1 group I member 3 (Homo sapiens) (UniProt Q14994); assay: Primary qHTS for agonist of constitutive androstane receptor (CAR) against the NCATS DSHEA and TCM libraries (AID 1794839); also: potency is read from the fitted curve at half-maximal effect
Nuclear receptor subfamily 1 group I member 3 (Homo sapiens), sequence (Q14994 whole entry, looked up): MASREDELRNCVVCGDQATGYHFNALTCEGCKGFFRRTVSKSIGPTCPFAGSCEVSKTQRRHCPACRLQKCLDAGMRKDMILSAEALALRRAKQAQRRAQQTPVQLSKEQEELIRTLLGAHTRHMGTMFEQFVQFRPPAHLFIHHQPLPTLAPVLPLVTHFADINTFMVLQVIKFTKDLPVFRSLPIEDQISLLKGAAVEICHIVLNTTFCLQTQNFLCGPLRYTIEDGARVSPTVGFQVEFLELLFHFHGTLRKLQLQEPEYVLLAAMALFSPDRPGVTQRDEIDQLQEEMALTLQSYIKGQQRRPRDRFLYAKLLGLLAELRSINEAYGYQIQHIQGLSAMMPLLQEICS
Outline: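 Luminescence from ONE-Glo luciferase was the agonist read-out in HepG2-CYP2B6-hCAR cells exposed 24 h to test substances. Wells also held the CAR antagonist PK11195 at 0.75 µM final. Viability was by CellTiter-Fluor fluorescence.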

[4] = HepG2 viability counterscreen (readout 2: ATP content) against the NCATS DSHEA and TCM libraries (AID 1794840)
Outline: (§1)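 1,000 HepG2 cells/well, 4 h attach; compounds ~24 h, 37C/5% CO2. Readout 1: GF-AFC 25 uM final, 30 min, fluorescence 380/510 nm. Readout 2: CellTiter-Glo, 30 min RT, luminescence.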

[5] = HepG2 viability counterscreen (readout 1: protease activity) against the NCATS DSHEA and TCM libraries (AID 1794841);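 also: cells exposed to compounds for about 24 h before the protease read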
Outline: as §1

[6] = target: Cytochrome P450 3A4 (Homo sapiens) (UniProt P08684); assay: qHTS for inhibitors of CYP3A4 against the NCATS DSHEA and TCM libraries (AID 1919971); also: potency is read from the fitted curve at half-maximal effect
Cytochrome P450 3A4 (Homo sapiens), sequence (P08684 whole entry, looked up, canonical isoform): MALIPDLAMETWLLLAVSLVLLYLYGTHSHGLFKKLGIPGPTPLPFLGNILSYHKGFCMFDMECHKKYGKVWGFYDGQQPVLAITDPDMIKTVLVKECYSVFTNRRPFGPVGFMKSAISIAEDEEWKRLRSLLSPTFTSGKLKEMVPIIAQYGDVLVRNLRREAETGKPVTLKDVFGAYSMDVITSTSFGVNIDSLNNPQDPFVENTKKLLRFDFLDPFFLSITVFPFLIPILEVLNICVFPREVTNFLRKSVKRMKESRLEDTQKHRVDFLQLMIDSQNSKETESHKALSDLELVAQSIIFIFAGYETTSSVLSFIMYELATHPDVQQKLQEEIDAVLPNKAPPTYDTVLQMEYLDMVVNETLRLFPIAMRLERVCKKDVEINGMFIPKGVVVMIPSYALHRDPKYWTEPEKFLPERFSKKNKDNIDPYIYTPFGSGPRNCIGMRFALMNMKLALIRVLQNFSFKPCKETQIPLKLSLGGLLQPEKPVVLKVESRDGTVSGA
Outline: (§2)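 Isoform-specific enzyme and substrate levels; enzyme-free wells as background. Reaction: 1x NADPH regenerating system, 30-45 min, room temperature, shielded from light; luminescent detection reagent added, 30 min.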

[7] = target: Cytochrome P450 2D6 (Homo sapiens) (UniProt P10635); assay: qHTS for inhibitors of CYP2D6 against the NCATS DSHEA and TCM libraries (AID 1919972); also: potency is read from the fitted curve at half-maximal effect
Cytochrome P450 2D6 (Homo sapiens), sequence (P10635 whole entry, looked up): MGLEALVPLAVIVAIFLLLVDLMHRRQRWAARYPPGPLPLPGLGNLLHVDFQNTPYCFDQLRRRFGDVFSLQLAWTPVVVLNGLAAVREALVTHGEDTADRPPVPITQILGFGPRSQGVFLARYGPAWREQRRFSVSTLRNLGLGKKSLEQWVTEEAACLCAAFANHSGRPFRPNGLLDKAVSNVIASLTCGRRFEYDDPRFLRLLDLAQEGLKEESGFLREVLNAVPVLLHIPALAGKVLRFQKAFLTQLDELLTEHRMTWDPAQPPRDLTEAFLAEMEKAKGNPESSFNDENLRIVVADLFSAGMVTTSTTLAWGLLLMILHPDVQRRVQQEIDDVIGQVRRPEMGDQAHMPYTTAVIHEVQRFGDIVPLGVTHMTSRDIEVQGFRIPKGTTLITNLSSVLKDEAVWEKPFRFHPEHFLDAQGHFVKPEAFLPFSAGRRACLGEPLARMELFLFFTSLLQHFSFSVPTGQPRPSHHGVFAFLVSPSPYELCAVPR
Outline: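 qHTS, concentration–response format with most substances from 19.5 nM. CYP2D6 + pro-luciferin substrate, 15 min with compound, then 1x NADPH regen, 30–45 min RT dark. Glo detection 30 min, luminescence. Quinidine control.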

[8] = target: Cytochrome P450 2C19 (Homo sapiens) (UniProt P33261); assay: qHTS for inhibitors of CYP2C19 against the NCATS DSHEA and TCM libraries (AID 1919974);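 also: luminescence from luciferin released by CYP2C19 oxidation of a pro-luciferin substrate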; also: potency is read from the fitted curve at half-maximal effect
Cytochrome P450 2C19 (Homo sapiens), sequence (P33261 whole entry, looked up): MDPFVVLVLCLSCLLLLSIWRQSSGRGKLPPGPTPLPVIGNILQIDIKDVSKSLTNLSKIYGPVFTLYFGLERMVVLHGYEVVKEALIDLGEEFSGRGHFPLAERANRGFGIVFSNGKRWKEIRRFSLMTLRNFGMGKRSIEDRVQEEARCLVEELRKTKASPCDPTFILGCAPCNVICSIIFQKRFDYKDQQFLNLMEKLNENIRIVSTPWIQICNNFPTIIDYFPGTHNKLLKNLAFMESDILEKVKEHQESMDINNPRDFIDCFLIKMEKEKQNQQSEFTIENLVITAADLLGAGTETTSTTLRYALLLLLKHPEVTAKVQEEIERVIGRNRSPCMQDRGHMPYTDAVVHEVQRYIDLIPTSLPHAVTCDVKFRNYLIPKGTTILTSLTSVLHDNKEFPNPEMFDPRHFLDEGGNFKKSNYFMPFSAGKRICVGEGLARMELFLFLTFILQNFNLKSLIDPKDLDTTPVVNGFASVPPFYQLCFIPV
Outline: as §2

[9] = KB-3-1 P-gp reporter qHTS against the NCATS DSHEA and TCM libraries (AID 1919975)
Outline: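 CellTiter-Glo luminescence viability readout; KB-3-1 parental cells, 500/well, attached ~4 h, then compound for ~72 h, 37C, 5% CO2. Bortezomib intraplate control.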

[10] = target: Cytochrome P450 1A2 (Homo sapiens) (UniProt P05177); assay: qHTS for inhibitors of CYPIA2 against the NCATS DSHEA and TCM libraries (AID 1919976); also: potency is read from the fitted curve at half-maximal effect
Cytochrome P450 1A2 (Homo sapiens), sequence (P05177 whole entry, looked up): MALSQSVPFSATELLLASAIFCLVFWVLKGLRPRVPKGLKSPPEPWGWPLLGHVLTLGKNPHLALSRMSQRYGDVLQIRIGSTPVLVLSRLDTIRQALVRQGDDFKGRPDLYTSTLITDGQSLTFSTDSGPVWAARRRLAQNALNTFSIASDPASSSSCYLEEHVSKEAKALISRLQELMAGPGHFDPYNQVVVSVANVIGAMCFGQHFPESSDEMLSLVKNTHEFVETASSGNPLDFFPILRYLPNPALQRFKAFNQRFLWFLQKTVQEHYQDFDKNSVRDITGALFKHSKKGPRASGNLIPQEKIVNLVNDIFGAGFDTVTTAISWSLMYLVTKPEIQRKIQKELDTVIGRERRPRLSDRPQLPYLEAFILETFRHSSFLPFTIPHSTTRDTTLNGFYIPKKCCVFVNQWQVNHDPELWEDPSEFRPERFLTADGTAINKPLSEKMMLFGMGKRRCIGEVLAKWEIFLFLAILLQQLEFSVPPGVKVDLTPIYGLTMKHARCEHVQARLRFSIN
Outline: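 Furafylline served as the plate control. Compounds met CYP1A2 and pro-luciferin substrate 15 min before NADPH regeneration solution (1x) was added; after 30-45 min at RT, P450-Glo reagent was added for 30 min and luminescence was measured.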

[11] = qHTS Counterscreen for compound interference against the NCATS DSHEA and TCM libraries (AID 1919978); settings: firefly luciferase detection reagent interference, luminescence;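 also: compounds preincubated with 1 µM D-luciferin or buffer before detection reagent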
Outline: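 Luminescence counterscreen for detection-kit interference: compounds at 19.5 nM–39.8 uM final, 15 min RT with 1 uM D-luciferin or buffer only; detection reagent added, 30 min RT, then read.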

[12] = Dual reporter qHTS for agonist of Pregnane X Receptor (hPXR) against the NCATS DSHEA and TCM libraries: Fluorescence readout (AID 1920058)
Outline: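 In this qHTS counter-read, reporter-bearing HepG2 cells in charcoal-stripped serum received substances for approximately 24 h before viability was assessed fluorometrically with CellTiter-Fluor.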

[13] = target: Nuclear receptor subfamily 1 group I member 2 (Homo sapiens) (UniProt O75469); assay: Dual reporter qHTS for antagonist of Pregnane X Receptor (hPXR) against the NCATS DSHEA and TCM libraries: Luminescence Readout (AID 1920060);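 also: HepG2 cells carrying hPXR luciferase reporter stimulated with rifampicin at 2 µM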
Nuclear receptor subfamily 1 group I member 2 (Homo sapiens), sequence (O75469 whole entry, looked up): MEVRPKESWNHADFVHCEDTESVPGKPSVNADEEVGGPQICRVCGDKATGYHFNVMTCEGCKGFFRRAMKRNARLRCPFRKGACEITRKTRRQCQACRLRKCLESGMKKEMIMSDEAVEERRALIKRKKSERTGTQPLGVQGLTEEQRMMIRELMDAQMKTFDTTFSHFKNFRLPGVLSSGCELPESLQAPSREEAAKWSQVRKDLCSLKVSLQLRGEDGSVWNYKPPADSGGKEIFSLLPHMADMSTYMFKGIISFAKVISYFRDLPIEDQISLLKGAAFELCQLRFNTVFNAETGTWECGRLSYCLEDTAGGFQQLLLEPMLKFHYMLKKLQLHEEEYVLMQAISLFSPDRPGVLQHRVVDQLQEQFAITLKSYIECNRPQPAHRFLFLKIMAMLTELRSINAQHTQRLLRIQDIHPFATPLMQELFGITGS
Outline: (§3)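 HepG2 hPXR-Luc, 2000 cells/well, charcoal-stripped FBS medium; 5 h attach; RIF 2 uM final; 24 h 37C/5% CO2; CellTiter-Fluor 1 h, fluor 405/540; ONE-Glo 30 min RT, lum.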

[14] = Dual reporter qHTS for antagonist of Pregnane X Receptor (hPXR) against the NCATS DSHEA and TCM libraries: Fluorescence Readout (AID 1920061)
Outline: as §3

Row | Structure (SMILES) | Potency [1] | outcome [2] | Potency [3] | outcome [4] | outcome [5] | Potency [6] | Potency [7] | Potency [8] | outcome [9] | Potency [10] | max response [11] | outcome [12] | outcome [13] | outcome [14]
1 | O=C(O)c1ccccc1 | inactive | inactive | inactive | inactive | inactive | inactive | inactive | inactive | inactive | inactive | -0.483% | inactive | inactive | inactive
2 | CCCCCCCCC[C@@H](O)CC(=O)CCc1ccc(O)c(OC)c1 |  | inactive | 12.6 µM (active) | inactive | inactive |  | inactive | 6.31 µM (active) | inactive |  | 2.63% | inactive | inactive | inactive
3 | CC1=CCC(=C(C)C)CC1 |  | inactive | inactive | inactive | inactive | 39.8 µM (active) | inactive |  | inactive | inactive | 2.83% | inactive | inactive | inactive
4 | CCCCCCC/C=C/C(=O)CCc1ccc(O)c(OC)c1 |  | inactive | inactive | inactive | inactive | 14.1 µM (active) | 10 µM (active) | 6.31 µM (active) | inactive | 25.1 µM (active) | 6.04% | inactive | inactive | inactive
5 | CC1(C)C2CCC1(C)C(O)C2 (centres undefined) |  | inactive | inactive | inactive | inactive | inactive | inactive | inactive | inactive | inactive | 1.58% | inactive | inactive | 
6 | Oc1cc(O)c2c(c1)O[C@@H](c1cc(O)c(O)c(O)c1)[C@H](O)C2 |  | inactive |  | inactive | inactive | inactive | inactive | 3.55 µM (active) | inactive | 3.55 µM (active) | -5.21% | inactive | inactive | 
7 | C=CC(C)(CCC=C(C)C)OC(C)=O (centres undefined) |  | inactive | inactive | inactive | inactive | inactive | inactive | inactive | inactive | inactive | -0.984% | inactive | inactive | inactive
8 | CC1=C2[C@H](/C=C(\C)C(=O)O)CC[C@@H](C)[C@H]2CC1 |  | inactive |  | inactive | inactive | inactive | inactive |  | inactive | inactive | 1.69% | inactive | inactive | inactive
9 | O=C(O)[C@H]1O[C@@H](Oc2c(-c3ccc(O)c(O)c3)oc3cc(O)cc(O)c3c2=O)[C@H](O)[C@@H](O)[C@@H]1O |  | inactive | inactive | inactive | inactive |  | inactive | 3.98 µM (active) | inactive |  | 3.23% | inactive | inactive | 
10 | CC(C)(O)[C@@H]1CC[C@](C)([C@H]2[C@@H](O)C[C@@]3(C)[C@@H]4C[C@H](O)[C@H]5C(C)(C)[C@@H](O[C@@H]6OC[C@@H](O)[C@H](O)[C@H]6O[C@@H]6O[C@H](CO)[C@@H](O)[C@H](O)[C@H]6O)CC[C@@]56C[C@@]46CC[C@]23C)O1 |  | inactive |  | inactive | inactive | inactive | inactive |  | inactive | inactive | 4.11% | inactive | inactive | inactive
11 | COc1ccc(-c2coc3cc(O[C@@H]4O[C@H](CO)[C@@H](O)[C@H](O)[C@H]4O)ccc3c2=O)cc1 |  | inactive | 11.2 µM (active) | inactive | inactive | inactive | inactive | inactive | inactive | inactive | 3.05% | inactive | inactive | 
12 | CC(C)=CCCC(C)=CCCC(C)=CCCC=C(C)CCC=C(C)CCC=C(C)C |  | inactive | inactive | inactive | inactive | inactive | inactive | inactive | inactive | inactive | -1.5% | inactive | inactive | inactive
13 | CCCCCCCCCCCCCC(=O)O |  | inactive | inactive | inactive | inactive | inactive | inactive | inactive | inactive |  | -1.78% | inactive | inactive | 
14 | CC(=O)O[C@H]1[C@H](O[C@H]2CC[C@]34C[C@]35CC[C@]3(C)[C@@H]([C@@]6(C)CC[C@@H](C(C)(C)O)O6)[C@@H](O)C[C@@]3(C)[C@@H]5C[C@H](O[C@@H]3O[C@H](CO)[C@@H](O)[C@H](O)[C@H]3O)[C@H]4C2(C)C)OC[C@@H](O)[C@@H]1O |  | inactive | inactive | inactive | inactive | inactive | inactive | inactive | inactive | inactive | -3.47% | inactive | inactive | inactive
15 | CCCCCCCC/C=C/CCCCCCCCCC(=O)O |  | inactive | inactive | inactive |  |  | inactive | inactive | inactive | inactive | -1.3% | inactive | inactive | inactive
16 | C=C(C)[C@H]1CC=C(CO)CC1 |  | inactive |  | inactive | inactive |  | inactive | 12.6 µM (active) | inactive |  | 2.16% | inactive | inactive | 
17 | CC(C)c1ccc(C=O)cc1 |  | inactive | inactive | inactive | inactive | inactive | inactive | inactive | inactive | inactive | -3.36% | inactive | inactive | inactive
18 | C=C1C[C@@]23CC[C@H]4[C@@](C)(CCC[C@@]4(C)C(=O)O[C@@H]4O[C@H](CO)[C@@H](O)[C@H](O)[C@H]4O)[C@@H]2CC[C@]1(O[C@@H]1O[C@H](CO)[C@@H](O)[C@H](O[C@@H]2O[C@H](CO)[C@@H](O)[C@H](O)[C@H]2O)[C@H]1O[C@@H]1O[C@@H](C)[C@H](O)[C@@H](O)[C@H]1O)C3 |  | inactive | inactive | inactive | inactive | inactive | inactive | inactive | inactive | inactive | 2.19% | inactive | inactive | inactive
19 | C=C1C[C@@]23CC[C@H]4[C@](C)(CCC[C@]4(C)C(=O)O[C@@H]4O[C@H](CO)[C@@H](O)[C@H](O)[C@H]4O)[C@@H]2CC[C@]1(O[C@H]1O[C@@H](CO)[C@H](O)[C@@H](O)[C@@H]1O)C3 |  | inactive | inactive | inactive | inactive | inactive | inactive |  | inactive |  | 3.88% | inactive | inactive | 
20 | OCCc1ccc(O)cc1 |  | inactive | inactive | inactive | inactive | inactive | inactive | inactive | inactive | inactive | -3.57% | inactive | inactive | 
21 | CC(=O)OC/C=C/c1ccccc1 |  | inactive | inactive | inactive | inactive | inactive | inactive |  | inactive | 28.2 µM (active) | 3.54% | inactive | inactive | 
22 | CCCCCC(=O)CC |  | inactive | inactive | inactive | inactive | inactive | inactive | inactive | inactive | inactive | -3.61% | inactive | inactive | inactive
